Compound activity (PubChem BioAssay)
MCF10A rerep = DNA re-replication induction in MCF 10a cells; 350,000 compounds, 2.9% hits; MCF 10A DNA re-replication, Hoechst nuclear intensity, 48 h; Potency, µM (titrated, usually from 46.1 µM), without a hit: at the top dose activity, positive = re-replication, usual class: activators; AID 624296; also: % of control where 0% means no effect; nearly all actives have a fitted effect of over 50% in size
KB-3-1 cytotox = KB-3-1 parental cell cytotoxicity; KB-3-1 viability, CellTiter-Glo ATP luminescence, 72 h; Potency, µM (doses to about 46.1 µM), usual class: cytotoxic; 400,000 compounds, 1.4% hits; AID 1347075; also: % is scaled to controls: 0 for no effect and ±100 for the full control effect; nearly all actives have a fitted effect of over 60% in size
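Viability of parental KB-3-1 cells, measured by CellTiter-Glo luminescence, followed a 72 h incubation at 37 °C with pinned compounds in phenol-red-free DMEM containing 10% FBS.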
HT1080 IDH1KD tx = kills HT-1080 cells with IDH1 knockdown; HT-1080 IDH1 knockdown viability, ATP luminescence, 48 h; 360,000 compounds, 2% hits; Potency, µM (titrated, usually from 46.1 µM), without a hit: top-dose activity, negative = toxicity, actives largely listed as cytotoxic;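 also: 0% = DMSO wells and -100% = cell-free medium wells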
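Knockdown cells (IDH1KD HT-1080) received compounds 2 h after plating at 750 cells/well and were kept 48 h at 37 °C in 5% FBS RPMI. A CellTiter-Glo luminescence read gave % activity for curve fitting.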
HT1080-NT tox = kills 2HG-producing HT-1080-NT fibrosarcoma cells; HT-1080-NT fibrosarcoma viability, CellTiter-Glo ATP luminescence, 48 h; AID 686970; 360,000 compounds, 1.6% hits; Potency, µM (highest dose often 46.1 µM), without a hit: top-dose activity, negative = less viability, most hits filed as cytotoxic;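 also: NT is the 2HG producing partner of a matched IDH1 knockdown line; 0% = DMSO-treated cells and -100% = media-only wells without cells; nearly all actives have a fitted effect of over 55% in size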
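750 cells/well, RPMI + 5% FBS; 2 h settle, compound pin-transfer, 48 h at 37 degrees C. CellTiter-Glo 10 min RT, luminescence. Normalized to DMSO and media-only wells.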
KB-V1 cytotox = kills drug-selected multidrug resistant KB-V1 cells; KB-V1 MDR cells viability, CellTiter-Glo, 72 h; Potency, µM (titrated, usually from 46.1 µM), hits mostly cytotoxic; 400,000 compounds, 3.4% hits; AID 1347076; also: % is scaled to controls: 0 for no effect and ±100 for the full control effect; nearly all actives have a fitted effect of over 60% in size
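In this primary screen, KB-V1 cells overexpressing P-gp are incubated with library compounds (lowest to highest concentration) for 72 h at 37 degrees C before a luminescent ATP viability read.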
SW480 rerep = induces DNA re-replication in SW480 colon adenocarcinoma cells; SW480 DNA re-replication, Hoechst DNA content imaging, 48 h; Potency, µM (series often up to 46.1 µM), inactives show at the top dose re-replication activation, hits mostly activators; 340,000 compounds, 1.8% hits; also: % of control where 0% means no effect; nearly all actives have a fitted effect of over 55% in size
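DNA re-replication was detected as more nuclei of elevated Hoechst intensity after 48 hr exposure to compound (23 nL pinned per well of 250 cells).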
The depositor's hits bear a star; i = inactive; ? = inconclusive; nt = not tested or not shown; [ ] = remark or other dose. Shown are actives, neighbours in structure and some others; about 7.9% of the full set was active somewhere. Calls follow the shape of the dose curve; as a rule, active = well fitted curve in the direction sought with a large enough effect; inconclusive = small, poorly fitted or top-dose-only effect, or another doubt; inactive = no such curve, though single readings can be large; an effect the other way counts as inactive or inconclusive. Potency is read from the fitted curve at half-maximal effect.

SMILES	MCF10A rerep	KB-3-1 cytotox	HT1080 IDH1KD tx	HT1080-NT tox	KB-V1 cytotox	SW480 rerep
Cc1nc2ccc(NC(=S)N3CCCC3)cc2nc1C	0.731µM*	i	4.0%	11.4%	i	-4.1%
O=C(NCCNc1ccc([N+](=O)[O-])cc1C(F)(F)F)c1ccccc1	-64.5%	i	-9.9%	0.9%	16.4µM*	18.1%
O=C(CSc1nnc(-c2ccncc2)n1-c1ccccc1)N1CCN(c2ccc(Cl)cc2)CC1	?	i	4.7%	10.2%	16.4µM*	-10.4%
O=C(Nc1cc(S(=O)(=O)Nc2ccc(Cl)cc2)ccc1O)c1ccc(S(=O)(=O)N2CCCCCC2)cc1	?	i	?	-28.9%	i	14.2%
CCOc1ccc2c(c1)sc(N)[n+]2Cc1cc(C)cc2cccnc12	8.2µM*	2.59µM*	3.26µM*	6.51µM*	1.3µM*	4.61µM*
COc1cc(Cl)ccc1NC(=S)N(CCCN1CCOCC1)Cc1cn(C)c2ccccc12	?	?	?	?	i	?
CCOC(=O)c1ccc(N2N=C(C)/C(=C/C=C/c3ccco3)C2=O)cc1	?	i	0.6%	1.7%	i	-1.7%
C#CCN(C[C@@H]1[C@@H](OC(=O)NCc2ccc(OC)c(OC)c2)[C@@H](OC(=O)NCc2ccc(OC)c(OC)c2)Cn2c(=O)ccc(=O)n21)S(=O)(=O)c1ccc(C)cc1	nt	?	20.6µM*	9.2µM*	i	nt
O=C(COc1ccc(Br)cc1Cl)N1CCN(c2ncccn2)CC1	-0.3%	i	4.8%	3.8%	i	-3.5%
O=C(NCc1ccc(-c2nc3ccccc3s2)cc1)c1ccco1	4.7%	i	7.2%	9.0%	23.1µM*	-66.2%
CCc1cccc(NS(=O)(=O)c2ccc3c(c2)CC(C)N3C(=O)C2CC2)c1 (stereo unspecified)	nt	?	nt	nt	13µM*	nt
c1cncc(CNc2ncnc3ccc(-c4ccc5c(c4)OCO5)cc23)c1	-11.1%	i	nt	nt	i	-10.5%
Cc1ccc(NC(=O)C2CCN(S(=O)(=O)c3cccs3)CC2)cc1	-14.8%	i	-19.2%	-7.2%	i	-23.6%[1.84 µM]
Cc1ccc(S(=O)(=O)Nc2ccccc2CNc2ccccn2)cc1	0.9%	?	-0.5%	-0.4%	20.6µM*	-3.0%
COc1ccc(S(=O)(=O)N(C)c2nc3ccccc3n3c(CC(C)C)nnc23)cc1	11.6µM*	i	-2.3%	-25.8%	?	14.3%
N#Cc1ccccc1OCC(=O)NNC(=O)CCNC(=O)c1ccccc1	9.6%	i	0.9%	-7.1%	?	1.4%
CCc1nnc(NC(=O)c2nc(S(=O)(=O)Cc3ccccc3)ncc2Cl)s1	0.82µM*	23.1µM*	7.31µM*	11.6µM*	?	?
CC1(C(=O)O)CCC(C(=O)Nc2ccc(F)cc2)C1(C)C (stereo unspecified)	-3.6%	i	11.8%	21.6%	?	-3.7%
COc1ccc(Cl)cc1S(=O)(=O)N1CCC(C(=O)NC2CC2)CC1	-35.7%	i	-1.4%	0.7%	i	-6.7%
CCN1C(=O)C(CC(=O)Nc2ccc(F)cc2)N(CCCN2CCN(c3ccc(F)cc3)CC2)C1=S (stereo unspecified)	?	i	?	29.1µM*	?	13.2%
COc1ccccc1C(CCNCc1ccccc1)c1ccc(OC(C)C)cc1 (stereo unspecified)	18.4µM*	?	?	?	i	?
Cc1cc(N)n2nc(C)c(-c3ccc(Cl)cc3)c2n1	23.4%	i	?	?	?	13.0%
CN1CCC(N(C)C(=O)/C=C/c2cn(-c3ccccc3)nc2-c2cccs2)CC1	?	i	18.4µM*	25.9µM*	20.6µM*	3.0%
O=C(CNS(=O)(=O)c1c(Cl)cccc1Cl)N1CCCCCC1	21.1%	?	-0.4%	0.4%	i	0.3%
Cc1ccccc1Nc1nc(-c2ccccc2)c(C(=O)Nc2cccnc2)s1	23.1µM*	i	-28.8%	-19.1%	i	?
SMILES	MCF10A rerep	KB-3-1 cytotox	HT1080 IDH1KD tx	HT1080-NT tox	KB-V1 cytotox	SW480 rerep
CCC(C)(C)NC(=O)C(c1ccco1)N(C(=O)c1csnn1)c1cccc(F)c1 (stereo unspecified)	17.7%	i	-2.0%	-9.6%	16.4µM*	7.4%
CCCc1nn(C)c(C(=O)Nc2cccc(CC)c2)c1Cl	?	i	-14.0%	-2.0%	18.4µM*	-11.6%
CC(=O)c1cccc(NC(=S)NC(=O)c2ccc(Cl)cc2)c1	-0.5%	i	10.9%	4.4%	?	-2.8%
O=C(CSc1ncc2c(n1)-c1ccccc1N(Cc1ccc(Cl)cc1)S2(=O)=O)c1ccccc1	nt	i	nt	nt	i	nt
Cc1ccccc1-c1cc(C(=O)n2cccn2)c2cc(Cl)ccc2n1	2.2%	?	10µM*	?	i	2.9%
O=C(CSc1nnc(NC(=O)c2c(F)cccc2Cl)s1)Nc1ccccc1F	-3.1%	i	14.9%	5.8%	i	-6.0%
COc1ccc(N2CCN(C(=O)CCCOc3cc(=O)n(C)c4ccccc34)CC2)cc1	15.7%	i	4.1%	-4.0%	8.2µM*	-0.4%
CCC(CC)NCc1ccc2c(c1)c1ccccc1n2CC	20.6µM*	i	-10.6%	-19.8%	?	2.3%
O=C(CC1Nc2ccccc2NC1=O)Nc1cc(Cl)cc(Cl)c1 (stereo unspecified)	?	i	-29.8%	-11.4%	i	1.84µM*
CC(C)Oc1ccc(C(CC(=O)NCc2ccco2)c2ccccc2)cc1 (stereo unspecified)	-0.9%	i	3.0%	-17.0%	20.6µM*	-2.2%
CCN(CC(=O)NCc1ccc(F)cc1)C(=O)/C=C/c1ccc(OC)cc1	-16.9%	i	-11.3%	6.8%	i	21.3%
CCOc1ccc(S(=O)(=O)N(C)C)cc1-c1nc2c(C(C)(C)C)nn(C)c2c(=O)[nH]1	?	i	?	13.8%	?	5.2%
C#CCN(C[C@@H]1[C@@H](OC(=O)NCC2CCCCC2)[C@@H](OC(=O)NCC2CCCCC2)Cn2c(=O)ccc(=O)n21)S(=O)(=O)c1ccc(C)cc1	nt	i	2.59µM*	5.17µM*	i	nt
N#C/C(=C\c1ccc(Br)s1)C(=O)N1CCN(c2ccccc2)CC1	?	i	13.7%	8.1%	18.4µM*	0.0%
CC(C)CCN1C(=O)c2ccc(C(=O)Nc3ccccc3C(=O)O)cc2C1=O	14.9%	i	6.3%	7.0%	i	-5.4%
Cc1c(C(=O)NCCS(=O)(=O)N2CCN(c3ccccc3F)CC2)cccc1[N+](=O)[O-]	?	23.1µM*	?	?	?	?
O=C(NCCNc1ccc([N+](=O)[O-])cc1)c1cccc(Br)c1	13.9%	i	12.8%	0.9%	i	2.0%
O=C1c2ccccc2CCC12N=NCC2c1ccc(Cl)cc1 (stereo unspecified)	-1.1%	i	1.5%	-2.0%	i	-2.3%
